L major viab: reduces viability of Leishmania major promastigotes; resazurin fluorescence viability; inhibition, % at 10 µM; 200,000 compounds, 9% hits; AID 1063; in the data active = inhibition above about 50%;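 note: promastigotes grown with compound for 44 hours at 28 °C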
WT yeast gro inh: growth inhibition of WT yeast, mitochondrial fusion screen; mitochondrial fusion phenotypic screen, WT strain; inhibition, % at 10 µM; 190,000 compounds, 2.1% hits; AID 1362; in the data active = inhibition above about 58%; tested in S. cerevisiae
Arbovirus anti: blocks arbovirus infection; arbovirus infection cell-based antiviral screen; inhibition, % at 10 µM; 200,000 compounds, 0.37% hits; in the data active = inhibition above about 30%
CHOP inh: inhibitors of CHOP induction in ER stress response; CHO-K1 CHOP-promoter luciferase, tunicamycin-induced, 15-18 h; inhibition, % at 10 µM; 220,000 compounds, 3.8% hits;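 active = compounds that reduced the stress-induced luciferase reporter signal by more than about 70% of percent inhibition, limit read from the data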;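 note: 0% = tunicamycin plus vehicle and 100% = wells without tunicamycin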
Numbers without * were called inactive; / = no result shown. A selection: hits, their analogues and other compounds. The true share with any hit is near 12%.

SMILES | L major viab | WT yeast gro inh | Arbovirus anti | CHOP inh
CCOC(=O)/C=c1\s/c(=C\c2ccc3c(c2)OCCO3)c(=O)n1CC(=O)NCC1CCCO1 (centres undefined) | 22 | -16 | 2 | 86*
O=C(Nc1ccccc1)c1sc2cc(C(F)(F)F)cnc2c1-c1cccs1 | 59* | 21 | 11 | 43
CCc1ccc(Nc2nnc(SCC(=O)Nc3sccc3C(N)=O)s2)cc1 | 98* | -5 | 12 | 42
CCCN(CCC)CCCNC(=S)Nc1ccc2nc(N3CCN(CC)CC3)cc(C)c2c1 | 94* | 13 | -17 | 10
Cc1cc(Oc2nc3c(C)cccn3c(=O)c2/C=C(\C#N)S(=O)(=O)c2ccc(Cl)cc2)ccc1Cl | 80* | 29 | -37 | 48
O=C(CCc1ccccc1)NNC(=O)c1ccccc1C(=O)O | 60* | -9 | -5 | 13
CC(Cc1cccs1)NC(=O)Nc1cccc(Cl)c1 (centres undefined) | 68* | 13 | -3 | -4
CCOC(=O)c1c(-c2ccc(C)o2)csc1NC(=O)CN1CCOCC1 | 89* | -1 | 1 | 7
CCCCCCC(=O)Nc1nc(C)c(-c2csc(Nc3ccccc3OC)n2)s1 | 55* | 2 | -15 | 46
COc1cccc(C2CC(c3cccc(NS(C)(=O)=O)c3)=NN2C(=O)c2ccccc2)c1OC (centres undefined) | 3 | -3 | -15 | 16
O=C(NNc1cccc(Cl)n1)Nc1ccc(F)cc1 | 34 | -10 | 1 | 15
COc1ccc(-c2cc(-c3ccccc3)c(C#N)c(S(C)=O)n2)cc1 (centres undefined) | 100* | 3 | -25 | -22
Fc1cccc(C2CC(c3cccc(Br)c3)Nc3nnnn32)c1 (centres undefined) | 5 | -3 | 5 | 83*
CCN(CCNC(=O)CN(C)S(=O)(=O)c1cccc2nsnc12)c1ccccc1 | 95* | -9 | 6 | -9
Cn1c(=O)c2c(SCc3ccccn3)nc(C3CC3)nc2n(C)c1=O | 3 | 16 | -12 | 30
Cc1ccc(C(=O)CSc2nc3ccccc3c(=O)[nH]2)cc1 | 44 | 15 | 13 | -2
Cc1cc(C)c2ccc(/C=N/O)nc2c1O | / | / | / | 37
Cc1cc(C)c2c(=O)[nH]c(SCc3ccccc3)nc2n1 | -10 | -14 | -9 | -6
Cc1ccn2cc(-c3cccc(NC(=O)c4ccccc4)c3)nc2c1 | 72* | 3 | -17 | 13
Cc1ccc(C)c(N/N=C2\CCCNC2=O)c1 | 78* | -1 | -9 | 20
O=C(Cn1nnc2ccccc2c1=O)N[C@@H](Cc1ccccc1)C(=O)O | / | / | / | 10
O=C(OCc1cc(Cl)ccc1OC(F)F)c1cncc(Br)c1 | -8 | 60* | 9 | 57
Cc1c(NC(=O)c2cc3nc(-c4ccc(Cl)cc4)cc(C(F)(F)F)n3n2)c(=O)n(-c2ccccc2)n1C | -8 | -8 | -17 | 29
CCN(c1ccccc1)S(=O)(=O)c1cc(NC(=O)CSc2n[nH]c(=O)[nH]c2=O)ccc1Cl | / | / | / | -19
CC(C)(C)c1ccc(C(=O)CSc2n[nH]c(=O)[nH]c2=O)cc1 | -3 | -18 | 16 | -8
SMILES | L major viab | WT yeast gro inh | Arbovirus anti | CHOP inh
CCOc1ccc(-n2c(C)nc(O)c2N=Nc2ccccc2)cc1 | -2 | -9 | -12 | -16
O=c1[nH]c2ccc(S(=O)(=O)NCc3ccccc3)cc2[nH]1 | -4 | -11 | -1 | 4
FC(F)(F)c1ccccc1NC(=S)NC1CCN(Cc2ccccc2)CC1 | 76* | -6 | -6 | 6
Cc1cc(C(=O)N/N=C/c2cc(Br)cc(Br)c2OC(=O)c2cccc(F)c2)n[nH]1 | 98* | 18 | -15 | 92*
COc1ccc(NC(=O)CSc2nc3ccc(OC)cc3[nH]2)cc1 | / | / | / | -7
O=C(c1ccccc1)c1ccc(OCCCCN2CCCCC2)cc1 | 98* | 5 | 1 | -7
COC(=O)c1ccc(OC(=O)c2ccc(OC)cc2)c(OC)c1 | -1 | -8 | 10 | 8
Nc1[nH]c(=O)[nH]c(=O)c1N=Nc1cccc(Cl)c1 | -5 | -9 | -7 | 26
Cc1ccc(NS(=O)(=O)c2cc(C(=O)NCCSc3ccc(C)cc3)ccc2C)cc1 | 100* | -4 | -26 | 45
Cc1ccccc1Nc1nc(N)nc(CN(C)Cc2ccccc2Cl)n1 | 51* | 3 | -6 | 6
O=C(Nc1cccc(S(=O)(=O)N2CCOCC2)c1)c1cnccn1 | 24 | -5 | 5 | -2
C=CCSc1nnc2n(CCc3ccccc3)c(=O)c3c4c(sc3n12)COC(C)(C)C4 | 14 | 32 | 0 | 71*
O=c1[nH]nc(Cc2ccc(Cl)cc2Cl)c2ccccc12 | -3 | 14 | 1 | 80*
Fc1ccc(NC(=S)N2CCn3cccc3C2c2cccnc2)cc1 (centres undefined) | 91* | -6 | 18 | 7
COc1cccc(NC(=O)N2CCN(c3nc(-c4cccc(OC)c4)cs3)CC2)c1 | / | / | / | 29
CN(C)NC(=O)C12CCC(C)(C(=O)O1)C2(C)C (centres undefined) | 10 | 8 | -2 | -8

Compound activity: PubChem, several laboratories
